The source of these data is PubChem BioAssay (NCATS).

The nature of test [1]: Inducers of the Endoplasmic Reticulum Stress Response (ERSR) in human glioma: Validation (AID 504836). Also: 0% is about no effect. The method in brief: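 Stably transfected U87-MG human glioma cells carrying a GRP78-based luminescent sensor were seeded at 1000 cells/well, pin-dosed with compounds and incubated 16 h. Luciferase reagent was then added, and end-point luminescence was read after 10 min at room temperature.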

A short description of test [2]: qHTS for Inhibitors of the Functional Ribonucleoprotein Complex (vRNP) of Lassa (LASV) Arenavirus: LASV Primary Screen - GLuc reporter signal (AID 1347082; calls by dose curve; tested in HEK293 reporter line; also: nearly all actives have a fitted effect of over 60% in size; also: potency is read from the fitted curve at half-maximal effect; as to activity change, negative = inhibition: % is scaled to controls: 0 for no effect and ±100 for the full control effect). In general terms: Quantitative high-throughput screening tests each substance at several concentrations.
Test [3] can be described thus: Cytotoxicity counterscreen for inhibitors of SARS-CoV-2 cell entry (AID 1645845; calls by dose curve; also: % is scaled to controls: 0 for no effect and ±100 for the full control effect; nearly all actives have a fitted effect of over 50% in size). The essentials: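 Expi293F/hACE2 cells seeded overnight; cpd pin-transferred in DMSO, 1 h preincubation, + media, 48 h 37 C 5% CO2; ATPLite 1step luminescence; normalized to cells and no cells.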
Background: Counterscreens check selectivity or assay interference.

Test [4] can be described thus: Primary qHTS to identify inhibitors of SARS-CoV-2 cell entry (AID 1645846; calls by dose curve; also: nearly all actives have a fitted effect of over 45% in size; also: potency is read from the fitted curve at half-maximal effect). Conditions: activity change, negative = inhibition: at 57.1 µM (top of the series) unless noted. The essentials: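 HEK293-ACE2 (Expi293F, stable hACE2), 1500 cells/well, o/n 37C; cpd 23 nL pin, 1 h; MLV-PP w/ SARS-CoV-2-S (Wuhan-Hu-1, Δ19 C-term); 48 h 37C; Bright-Glo luminescence; normalized vs S-PP and bald PP.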

A short description of test [5]: qHTS for Inhibitors of the Functional Ribonucleoprotein Complex (vRNP) of Lassa (LASV) Arenavirus: Viability assay - alamar blue signal for LASV Primary Screen (AID 1347083; calls by dose curve; tested in HEK293 reporter line; also: nearly all actives have a fitted effect of over 80% in size; also: potency is read from the fitted curve at half-maximal effect).
Test [6] is described as follows: VSVG counterscreen qHTS to identify inhibitors of SARS-CoV-2 cell entry (AID 1645847; calls by dose curve; also: potency is read from the fitted curve at half-maximal effect; nearly all actives have a fitted effect of over 65% in size). The method in brief: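 Expi293F/hACE2 cells, overnight plating; cpd 1 h, 37C/5% CO2; + VSV-G PP (MLV pseudotyping), 48 h; supernatant removed, Bright-Glo luciferase read. Norm: VSV-G PP and bald PP wells.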
A short description of test [7]: Validation screen for inhibitors of Lassa infection (AID 463096; calls by dose curve; also: potency is read from the fitted curve at half-maximal effect; as to activity change, negative = inhibition: % is scaled to controls: 0 for no effect and ±100 for the full control effect).
Test [8] addresses Alpha-galactosidase (Coffea arabica) (UniProt Q42656). The test can be described thus: Counterscreen for Glucocerebrosidase Inhibitors: qHTS Assay for Coffee Bean alpha-Galactosidase at pH 4.5 (AID 957).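 Also: plate controls were enzyme alone for no effect and no enzyme for full effect.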 The essentials:
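Coffee bean enzyme (2 nM) with 80 uM 4-methylumbelliferyl alpha-D-galactopyranoside in 50 mM citric acid, 0.005% Tween-20, pH 4.5, 20 min at room temperature; compounds 0.7 nM–77 uM. Stopped at pH 10, fluorescence 365/440 nm; AC50 from Hill fits.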

For test [9] the target is unchanged. The test is described as follows: Counterscreen for Glucocerebrosidase Inhibitors: qHTS Assay for Coffee Bean alpha-Galactosidase at pH 5.9 (AID 998).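 Also: plate controls were uninhibited enzyme for no effect and no-enzyme basal signal for full effect.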 The method in brief: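 Green coffee bean enzyme (2 nM final) was incubated with compounds (0.7 nM–77 uM) and 4-methylumbelliferyl alpha-D-galactopyranoside (80 uM) in citrate buffer pH 5.9, 20 min at room temperature. High-pH stop; fluorescence 365/440 nm; AC50 from Hill fits.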

A short description of test [10]: qHTS profiling of the MIPE4 collection as inhibitors of Plasmodium falciparum (3D7) proliferation (AID 743344; call rule not given here;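 also: scaled between DMSO vehicle wells and 0.29 µM artemisinin as full inhibition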). To be noted: P. falciparum 3D7 in erythrocytes, SYBR Green DNA fluorescence, 72 h; at 28.5 µM (top of the series) unless noted. The essentials: (§1)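 Erythrocytes infected with P. falciparum (0.3% parasitemia, 2.5% hematocrit) incubated with compounds 72 h at 37 C, 5% CO2. Lysis with saponin/Triton buffer containing SYBR Green I, overnight at room temperature in the dark; DNA fluorescence (485/535 nm) normalised to 0.29 uM artemisinin and DMSO.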

Test [11] in a line: qHTS profiling of the MIPE4 collection as inhibitors of Plasmodium falciparum (DD2) proliferation (Rep 2) (AID 743346; call rule not given here). To be noted: P. falciparum Dd2 in erythrocytes, SYBR Green DNA, 72 h; at 28.5 µM (top of the series) unless noted. The method in brief: as §1
Test [12] has as its target Rap guanine nucleotide exchange factor 3 (Homo sapiens) (UniProt O95398). The test can be described thus: Confirmatory qHTS for agonist of cAMP-regulated guanine nucleotide exchange factor 3 (EPAC1) (AID 1645881).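 Also: EPAC1 catalysed release of BODIPY-GDP from Rap1B seen as fluorescence loss; 100% = effect of cAMP agonist control; nearly all actives have a fitted effect of over 75% in size.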
The target in test [13] is Rap guanine nucleotide exchange factor 4 (Homo sapiens) (UniProt Q8WZA2). The test is described as follows: Confirmatory qHTS for agonist of cAMP-regulated guanine nucleotide exchange factor 4 (EPAC2) (AID 1645884).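 Also: nucleotide exchange releases bodipy-GDP from Rap1 and this lowers its fluorescence; % is scaled to controls: 0 for no effect and ±100 for the full control effect; nearly all actives have a fitted effect of over 65% in size.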
Test [14] shares this target. The test is described as follows: Confirmatory qHTS for antagonist of cAMP-regulated guanine nucleotide exchange factor 4 (EPAC2) (AID 1645885). Also: % is scaled to controls: 0 for no effect and ±100 for the full control effect; nearly all actives have a fitted effect of over 25% in size.
For test [15], the target named is Rap guanine nucleotide exchange factor 3 (Homo sapiens) (UniProt O95398). The test is described as follows: Counterscreen qHTS for antagonist of cAMP-regulated guanine nucleotide exchange factor 3 (EPAC1) (AID 1645888). Also: % of control where 0% means no effect. The essentials: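 Measured: fluorescence of BODIPY-GDP bound to Rap1B, which falls as exchange proceeds. Conditions include 50 uM competing GDP, 5 and 30 min reads, and a later cAMP challenge for antagonist detection.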

Test [16] concerns the target Voltage-gated inwardly rectifying potassium channel KCNH2 (Homo sapiens) (UniProt Q12809). The test can be described thus: qHTS Assay for Small Molecule Inhibitors of the Human hERG Channel Activity (AID 588834).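 Also: potency is read from the fitted curve at half-maximal effect; lower thallium flux fluorescence means stronger hERG block; nearly all actives have a fitted effect of over 50% in size.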 The method in brief: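 Concentration-response qHTS measuring drop in thallium-sensitive dye signal. U2OS cells carrying BacMam hERG; compound exposure ~10 min, then stimulation buffer and 2 min read at 1 sec intervals.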

Test [17] in a line: qHTS for Inhibitors of the Functional Ribonucleoprotein Complex (vRNP) of Lymphocytic Choriomeningitis Arenaviruses (LCMV): Viability assay - alamar blue signal for LCMV Primary Screen (AID 1347085; calls by dose curve; tested in HEK293 reporter line; also: nearly all actives have a fitted effect of over 80% in size; also: potency is read from the fitted curve at half-maximal effect).
In test [18] the target is Nucleoprotein (Lymphocytic choriomeningitis virus (strain Armstrong)) (UniProt P09992). The test is described as follows: qHTS for Inhibitors of the Functional Ribonucleoprotein Complex (vRNP) of Lymphocytic Choriomeningitis Arenaviruses (LCMV): LCMV Primary Screen - GLuc reporter signal (AID 1347086; calls by dose curve; also: potency is read from the fitted curve at half-maximal effect; nearly all actives have a fitted effect of over 70% in size).

Records with an inconclusive call do not appear. Calls of active or inactive are those of the source. Unless noted, calls follow the shape of the dose curve; as a rule, active = well fitted curve in the direction sought with a large enough effect; inconclusive = small, poorly fitted or top-dose-only effect, or another doubt; inactive = no such curve, though single readings can be large; an effect the other way counts as inactive or inconclusive.

Chain of Alpha-galactosidase (Coffea arabica) (Q42656 whole entry, looked up): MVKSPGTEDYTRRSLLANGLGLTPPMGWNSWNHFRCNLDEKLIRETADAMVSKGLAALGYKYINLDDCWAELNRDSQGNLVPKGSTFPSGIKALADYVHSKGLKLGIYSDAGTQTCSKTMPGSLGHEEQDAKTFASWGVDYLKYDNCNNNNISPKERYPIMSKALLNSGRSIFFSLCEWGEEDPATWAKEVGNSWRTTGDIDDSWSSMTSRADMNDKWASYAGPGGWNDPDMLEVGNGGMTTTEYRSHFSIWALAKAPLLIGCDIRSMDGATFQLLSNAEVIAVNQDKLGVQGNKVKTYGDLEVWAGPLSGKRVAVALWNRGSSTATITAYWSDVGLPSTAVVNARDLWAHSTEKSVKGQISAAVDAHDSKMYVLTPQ
Chain of Rap guanine nucleotide exchange factor 4 (Homo sapiens) (Q8WZA2 whole entry, looked up): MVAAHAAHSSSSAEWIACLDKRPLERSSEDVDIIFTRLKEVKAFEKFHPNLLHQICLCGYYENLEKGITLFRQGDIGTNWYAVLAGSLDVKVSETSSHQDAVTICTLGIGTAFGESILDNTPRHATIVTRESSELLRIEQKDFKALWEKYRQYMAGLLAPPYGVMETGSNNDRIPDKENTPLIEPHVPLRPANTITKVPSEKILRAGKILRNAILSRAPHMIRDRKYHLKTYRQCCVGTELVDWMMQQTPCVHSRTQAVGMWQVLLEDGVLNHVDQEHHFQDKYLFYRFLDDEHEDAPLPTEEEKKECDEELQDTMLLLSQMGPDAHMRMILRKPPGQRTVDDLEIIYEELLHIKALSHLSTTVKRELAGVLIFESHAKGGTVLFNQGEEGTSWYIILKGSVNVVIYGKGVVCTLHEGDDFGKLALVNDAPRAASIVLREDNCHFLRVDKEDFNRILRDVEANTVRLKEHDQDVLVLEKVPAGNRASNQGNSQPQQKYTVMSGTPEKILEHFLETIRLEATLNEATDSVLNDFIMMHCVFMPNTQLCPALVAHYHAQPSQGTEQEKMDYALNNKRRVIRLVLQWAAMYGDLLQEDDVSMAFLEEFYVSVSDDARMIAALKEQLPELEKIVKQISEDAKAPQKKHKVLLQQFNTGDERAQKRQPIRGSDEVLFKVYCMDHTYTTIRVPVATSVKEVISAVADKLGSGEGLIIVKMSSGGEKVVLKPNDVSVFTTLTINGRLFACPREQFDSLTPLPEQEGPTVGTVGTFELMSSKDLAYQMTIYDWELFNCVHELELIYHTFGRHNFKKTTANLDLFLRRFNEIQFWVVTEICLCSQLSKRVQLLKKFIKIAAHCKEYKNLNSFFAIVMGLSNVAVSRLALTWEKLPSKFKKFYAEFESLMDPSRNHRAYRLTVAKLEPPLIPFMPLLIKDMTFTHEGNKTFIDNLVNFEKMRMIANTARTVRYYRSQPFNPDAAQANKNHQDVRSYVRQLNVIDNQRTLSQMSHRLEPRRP
Chain of Rap guanine nucleotide exchange factor 3 (Homo sapiens) (O95398 whole entry, looked up): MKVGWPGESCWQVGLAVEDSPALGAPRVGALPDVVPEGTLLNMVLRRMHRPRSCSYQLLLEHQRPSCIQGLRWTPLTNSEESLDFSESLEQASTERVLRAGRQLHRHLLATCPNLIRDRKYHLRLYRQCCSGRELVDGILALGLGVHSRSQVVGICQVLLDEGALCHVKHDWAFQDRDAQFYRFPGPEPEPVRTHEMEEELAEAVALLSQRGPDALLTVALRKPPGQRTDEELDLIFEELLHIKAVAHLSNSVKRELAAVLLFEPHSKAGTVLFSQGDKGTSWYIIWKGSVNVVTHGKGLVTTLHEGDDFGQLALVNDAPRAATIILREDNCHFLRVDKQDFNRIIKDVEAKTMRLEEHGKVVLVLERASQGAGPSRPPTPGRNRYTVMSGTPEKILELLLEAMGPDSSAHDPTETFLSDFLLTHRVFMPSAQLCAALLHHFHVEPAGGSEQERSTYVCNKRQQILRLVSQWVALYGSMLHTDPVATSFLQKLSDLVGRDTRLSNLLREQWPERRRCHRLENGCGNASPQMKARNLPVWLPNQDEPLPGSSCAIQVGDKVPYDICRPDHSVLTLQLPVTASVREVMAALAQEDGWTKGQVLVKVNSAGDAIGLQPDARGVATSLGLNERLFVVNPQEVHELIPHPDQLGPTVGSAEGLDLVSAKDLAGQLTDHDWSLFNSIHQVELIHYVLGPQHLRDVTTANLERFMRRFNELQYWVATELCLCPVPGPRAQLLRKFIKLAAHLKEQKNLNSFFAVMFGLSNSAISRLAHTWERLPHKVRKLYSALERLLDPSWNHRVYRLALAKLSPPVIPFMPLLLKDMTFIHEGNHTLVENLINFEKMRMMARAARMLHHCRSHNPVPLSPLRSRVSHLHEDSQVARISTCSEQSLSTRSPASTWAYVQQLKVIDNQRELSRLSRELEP
Chain of Voltage-gated inwardly rectifying potassium channel KCNH2 (Homo sapiens) (Q12809 whole entry, looked up): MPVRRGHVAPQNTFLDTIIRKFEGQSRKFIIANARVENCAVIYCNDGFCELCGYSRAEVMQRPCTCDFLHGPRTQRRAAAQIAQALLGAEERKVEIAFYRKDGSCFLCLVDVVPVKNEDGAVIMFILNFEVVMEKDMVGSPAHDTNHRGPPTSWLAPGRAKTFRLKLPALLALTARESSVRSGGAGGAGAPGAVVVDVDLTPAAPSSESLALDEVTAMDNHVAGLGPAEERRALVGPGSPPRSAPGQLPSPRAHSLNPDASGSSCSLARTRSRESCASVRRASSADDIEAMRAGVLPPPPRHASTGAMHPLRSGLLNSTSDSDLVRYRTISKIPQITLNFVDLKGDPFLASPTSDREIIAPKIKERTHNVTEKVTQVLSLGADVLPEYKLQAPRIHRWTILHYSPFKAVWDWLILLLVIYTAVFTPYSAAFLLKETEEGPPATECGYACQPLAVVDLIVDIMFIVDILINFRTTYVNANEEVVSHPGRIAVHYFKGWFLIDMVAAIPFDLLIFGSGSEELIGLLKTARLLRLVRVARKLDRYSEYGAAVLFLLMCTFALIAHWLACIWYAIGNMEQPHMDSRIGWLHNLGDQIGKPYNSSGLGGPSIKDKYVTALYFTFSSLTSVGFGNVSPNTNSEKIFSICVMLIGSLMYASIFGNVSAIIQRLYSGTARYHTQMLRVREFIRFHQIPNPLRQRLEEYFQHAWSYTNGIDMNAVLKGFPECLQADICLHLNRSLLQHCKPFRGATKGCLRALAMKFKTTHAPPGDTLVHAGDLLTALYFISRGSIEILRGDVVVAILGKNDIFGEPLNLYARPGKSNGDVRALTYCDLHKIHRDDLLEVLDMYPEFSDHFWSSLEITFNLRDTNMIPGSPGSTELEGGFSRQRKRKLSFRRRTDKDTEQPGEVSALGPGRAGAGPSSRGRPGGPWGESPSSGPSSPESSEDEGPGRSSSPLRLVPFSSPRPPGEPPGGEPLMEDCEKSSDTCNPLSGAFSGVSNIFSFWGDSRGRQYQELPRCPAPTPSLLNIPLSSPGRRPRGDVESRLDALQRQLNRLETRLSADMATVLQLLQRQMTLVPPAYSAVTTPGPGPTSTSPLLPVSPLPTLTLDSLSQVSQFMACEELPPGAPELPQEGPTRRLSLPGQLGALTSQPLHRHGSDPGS
Chain of Nucleoprotein (Lymphocytic choriomeningitis virus (strain Armstrong)) (P09992 whole entry, looked up): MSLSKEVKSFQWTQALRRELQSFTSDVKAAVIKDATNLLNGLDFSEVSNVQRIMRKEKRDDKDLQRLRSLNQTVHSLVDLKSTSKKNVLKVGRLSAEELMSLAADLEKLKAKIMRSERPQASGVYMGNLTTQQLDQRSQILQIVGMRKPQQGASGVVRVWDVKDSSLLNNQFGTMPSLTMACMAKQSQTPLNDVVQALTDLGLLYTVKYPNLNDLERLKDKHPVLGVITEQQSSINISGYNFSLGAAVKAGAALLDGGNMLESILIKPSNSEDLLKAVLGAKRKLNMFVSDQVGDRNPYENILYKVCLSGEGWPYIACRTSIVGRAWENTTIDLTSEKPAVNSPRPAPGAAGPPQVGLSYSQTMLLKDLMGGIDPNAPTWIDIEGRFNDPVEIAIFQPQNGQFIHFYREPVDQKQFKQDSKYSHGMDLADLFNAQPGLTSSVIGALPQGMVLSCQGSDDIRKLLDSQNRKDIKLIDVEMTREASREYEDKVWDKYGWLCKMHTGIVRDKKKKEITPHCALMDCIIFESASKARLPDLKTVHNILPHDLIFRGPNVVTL

Regarding `CCOC(=O)N1CCN(/[N+]([O-])=N/Oc2ccc([N+](=O)[O-])cc2[N+](=O)[O-])CC1`, the molecule was classed as inactive in test [1]. The Potency entry in test [2] and in test [3] was “inactive” each time. For the same molecule, the activity change, negative = inhibition in test [4] is -5.73%.

For the molecule `COc1cc2c(cc1O)CCC1C2CC[C@@]2(C)C1CC[C@@H]2O` (stereo partly specified), in test [5], the Potency was 5.44 µM (active).

`CCN(CC)CCCC(C)Nc1nc(C)cc(Nc2ccc3nc(C)cc(N)c3c2)n1` (stereo unspecified): the Potency result in [2] and in test [3] was “inactive” each time. The activity change, negative = inhibition in test [4] is -23.9%.

Consider `CN1c2ccccc2C(=O)N2CCc3c([nH]c4ccccc34)C21` (stereo unspecified), for which the Potency entry in test [2] is “inactive”. Also, the values for the Potency in [4] and in test [6] were 6.31 µM (active) and 3.83 µM (active), respectively.

`CC1CNCCN1S(=O)(=O)c1cccc2cnccc12` (stereo unspecified): the Potency entry in [7] and in test [2] was “inactive” in each case. Moreover, in test [1], the result was inactive.

As for `O=C(O)C=Cc1ccc(O)c(O)c1`, in test [5], the Potency is 43.2 µM (active).

As to `CC(C=CC(=O)NO)=C[C@@H](C)C(=O)c1ccc(N(C)C)cc1`, the Potency in test [5] is 15.3 µM (active).

Regarding `CCOC(=O)N1c2ccc(C(F)(F)F)cc2[C@@H](N(Cc2cc(C(F)(F)F)cc(C(F)(F)F)c2)C(=O)OC)C[C@H]1CC`, the Potency entry in test [2], in [3] and in [4] was “inactive” throughout.

With `CCCCCCC/C=C/C=O`, in test [5], the Potency result was “inactive”.

`C=C1C(=O)C=C[C@]2(C)C[C@@H]3OC(=O)[C@](C)(O)[C@H]3C[C@@H]12`: the Potency in test [5] is 14.1 µM (active).

In the case of `O=Nc1c(-c2c(O)[nH]c3ccccc23)[nH]c2ccccc12`, the result in test [8] and in test [9] was inactive. The Potency result in [2] was “inactive”.

Take `Oc1ccc2ccccc2c1SSc1c(O)ccc2ccccc12`: the molecule was classed as inactive in test [1]. In addition, the Potency result in test [2] and in test [3] was “inactive” each time.

Take `CC(=O)OC1(C)CC(C)C(=O)C(C(O)CC2CC(=O)NC(=O)C2)C1` (stereo unspecified): the Potency result in test [5] is “inactive”.

Consider `COc1ccc(COc2cc3oc(=O)c4cc(C(C)O)ccc4c3cc2OC)cc1` (stereo unspecified), for which the Potency result in test [2] and in [3] was “inactive” each time. In test [4], the activity change, negative = inhibition is -25.6%.

With `COc1ccc(-c2cc3ncc(C)n3c(Nc3ncccc3C(N)=O)n2)cc1OC`, in test [1], the molecule was called inactive. Moreover, the Potency entry in [2] is “inactive”.

With `COc1ccc(NC(=O)c2ccc(-c3ccc(-c4noc(C)n4)cc3C)cc2)cc1N1CCN(C)CC1`, the molecule was called inactive in test [8], in test [9] and in test [1]. Moreover, the Potency in test [7] is 7.94 µM (active). In test [2], the Potency entry is “inactive”.

In the case of `COc1ccc2c3c1OC1C[C@@H](O)C=C[C@@]31CCN(C)C2` (stereo partly specified), the parasite growth, % of DMSO control in [10] was determined as 89.5%. For the same molecule, the parasite growth, % of control (lower = inhibition) in [11] stood at 65.2%. Besides, the Potency result in test [2] is “inactive”.

As for `COc1cc2c(cc1OC)-c1c(OC)c(OC)cc3c1C(C2)N(C)CC3` (stereo unspecified), the Potency result in test [2] and in [14] was “inactive” in each case. For the same molecule, the molecule was called inactive in test [12], in test [13] and in test [15].

On to `Oc1ccc(C2=Cc3ccc(O)cc3OC2)cc1`, for which the Potency in [5] was 24.3 µM (active).

As to `CN(C)c1cc2c(Nc3ccc4c(cnn4Cc4ccccc4)c3)ncnc2cn1`, the molecule was called inactive in test [8], in [9] and in test [1]. Also, in test [2], the Potency entry was “inactive”.

Consider `C[C@@]12C(=O)OC(=O)[C@@]1(C)C1CCC2O1`, for which the Potency in test [5] is 19.3 µM (active).

For the molecule `CCC1(O)CC2CN(CCc3c([nH]c4ccccc34)[C@@](C(=O)OC)(c3cc4c(cc3OC)N(C=O)C3[C@]45CCN4CC=C[C@@](CC)([C@@H](OC(C)=O)[C@]3(O)C(=O)OC)[C@H]45)C2)C1` (stereo partly specified), the Potency in test [7] is 20 µM (active). The Potency entry in test [2] was “inactive”.

As to `COc1ccc(-n2c(C)c([N+](=O)[O-])c3ccc(O)cc32)cc1`, the Potency entry in test [2] and in test [3] was “inactive” throughout. The activity change, negative = inhibition in test [4] is -4.69%.

Take `N=C(N)c1ccc(OCCCCCOc2ccc(C(=N)N)cc2)cc1` (tested in a mixture with another compound): the outcome in test [8], in test [9] and in [1] was inactive. For the same molecule, the Potency entry in [7] is “inactive”. Also, in test [2], the Potency was 7.08 µM (active).

Consider `Oc1cc(-c2nc(-c3ccccc3)[nH]c2-c2ccncc2)ccc1Cl`, for which the Potency in test [5] is 1.53 µM (active).

In the case of `O[Si](CCCN1CCCCC1)(c1ccc(F)cc1)C1CCCCC1` (stereo unspecified), the call in test [1] was inactive. Further, the Potency in test [16] is 14.1 µM (active). Also, in [2], the Potency entry was “inactive”.

For the molecule `CNC1CCC(N(Cc2cccc(-c3ccncc3)c2)C(=O)c2sc3c(F)ccc(F)c3c2Cl)CC1` (stereo unspecified), the Potency was 7.69 µM (active) in test [5] and 5.44 µM (active) in test [17].

Turning to `Cn1cc(-c2cnn3c(N)c(Br)c([C@H]4CCCNC4)nc23)cn1`, the Potency is 1.22 µM (active) in [5], 1.53 µM (active) in test [17] and 2.73 µM (active) in [18].

As for `CC(C)C[C@@H]1NC(=O)[C@H](Cc2ccccc2)N(C)C(=O)[C@H](C)NC(=O)c2ccccc2NC(=O)[C@H](Cc2ccc(O)cc2)N(C)C1=O`, the Potency in [5] was 8.91 µM (active).

For the molecule `O=C(OCCOCCO)c1ccccc1Nc1cccc(C(F)(F)F)c1`, the Potency result in test [5] and in test [17] was “inactive” in each case.

Take `CC(=O)OCC(=O)[C@@]12N=C(C)O[C@H]1C[C@H]1[C@@H]3CCC4=CC(=O)C=C[C@]4(C)[C@@H]3[C@@H](O)C[C@@]12C`: the Potency entry in test [5] and in test [17] was “inactive” throughout.

As to `COC1C(O)C(C)OC(OC2CCC3(C)C(CCC4C3C(O)CC3(C)C(C5=CC(=O)OC5)CCC43O)C2)C1O` (stereo unspecified), the Potency was 0.251 µM (active) in test [5] and 0.355 µM (active) in test [17].

`COc1cc(C(=S)N2CCOCC2)cc(OC)c1OC`: the Potency entry in test [5] and in test [17] was “inactive” throughout.

Turning to `CCC1=C[C@@H]2CN(C1)Cc1c([nH]c3ccccc13)[C@@](C(=O)OC)(c1cc3c(cc1OC)N(C)[C@@H]1[C@@](O)(C(=O)OC)[C@H](OC(C)=O)[C@]4(CC)C=CCN5CC[C@]31[C@@H]54)C2`, the Potency was 0.306 µM (active) in test [5] and 0.217 µM (active) in test [17].

For the molecule `CO[C@H]1C[C@@H]2CC[C@@H](C)[C@@](O)(O2)C(=O)C(=O)N2CCCC[C@@H]2C(=O)O[C@H]([C@H](C)C[C@@H]2CC[C@H](OP(C)(C)=O)[C@H](OC)C2)CC(=O)[C@H](C)C=C(C)[C@@H](O)[C@@H](OC)C(=O)[C@H](C)C[C@H](C)C=CC=CC=C1C`, the Potency was 0.0109 µM (active) in test [5] and 0.0153 µM (active) in [17].

Consider `CN[C@@H]1C[C@H]2O[C@@](C)([C@H]1OC)n1c3ccccc3c3c4c(c5c6ccccc6n2c5c31)C(=O)N[C@H]4O`, for which the Potency in [5] was 0.355 µM (active); in [17] it was 2.73 µM (active).
